Most compounds without a hit are left out; they make up all but 21% or so of the library.
Pf growth 48h = P. falciparum growth inhibition at 48 hours (one generation); AID 504832; 310,000 compounds, 5.9% hits; P. falciparum luciferase growth in erythrocytes, 48 h; Potency, µM (titrated, usually from 28.7 µM), for the others: top-dose activity change, negative = inhibition, usual class: inhibitors; note: potency is the fitted concentration of half-maximal effect; % is set by controls: 0 for no effect and ±100 for the full control effect
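Firefly luciferase activity from engineered P. falciparum reports growth; inhibitors lower the luminescent signal. Cultures contained 2% hematocrit erythrocytes at 0.1% final parasitemia.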
Pf growth 96h = P. falciparum growth inhibition at 96 hour, primary screen for plastid delayed-death inhibitors; P. falciparum luciferase reporter growth, 96 h; Potency, µM (top dose mostly 28.7 µM), inactives show top-dose activity change, negative = inhibition, usual class: inhibitors; 320,000 compounds, 6.9% hits; note: potency is the fitted concentration of half-maximal effect; % is set by controls: 0 for no effect and ±100 for the full control effect
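Cell-based qHTS: luciferase-tagged P. falciparum in erythrocytes (2% hematocrit, 0.05% parasitemia final) incubated with compounds for 96 hours, 37 C, 5% CO2; luciferase detection reagent then added and luminescence measured.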
CHX counter = counter-screen for Shiga toxin inhibitors: cycloheximide protein synthesis inhibition | 300,000 compounds, 12% hits | max response, % | AID 2314 | cell reporter, cycloheximide protein synthesis inhibition counterscreen; in the data active = max response mostly above about 13%, no sharp cut-off; inactive = mostly below about 14%; note: read at 38.3 µM for the half of the compounds with a filed dose; 0% is about no effect
Shiga toxin inh = Shiga toxin inhibition. Vero cells, Shiga toxin protein synthesis inhibition reporter. inhibition, % at 38.7 µM. AID 2315. 290,000 compounds, 9.2% hits; in the data active = inhibition mostly above about 28%, no sharp cut-off; inactive = mostly below about 43%; note: 0% is about no effect
NS1 function inh = blocks influenza NS1 protein function; Potency, µM (series often up to 46.1 µM), inactives show at the top dose activity, positive = more growth; 270,000 compounds, 0.4% hits; AID 2326; calls by dose curve; note: potency is the fitted concentration of half-maximal effect; actives are rising curves; nearly all actives have a fitted effect of over 50% in size
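S. cerevisiae expressing influenza A NS1, grown in glucose, washed, then diluted 1:100 into pH 6.0 -URA galactose medium with 23 nl compound. Growth recovery read as OD600; NS1-free strain serves as control.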
An asterisk follows results filed as active; i = inactive; ? = inconclusive; . = no result given; ! = not active in a repeat; [ ] = remark or other dose. Unless noted, calls come from the whole dose curve; as a rule, active = well fitted inhibition curve with a large enough effect; inconclusive = small, poorly fitted or top-dose-only effect, or another doubt; inactive = no such curve, though single readings can be large or run the other way.

SMILES | Pf growth 48h | Pf growth 96h | CHX counter | Shiga toxin inh | NS1 function inh
Cc1ccc(Nc2ncnc3c2nnn3Cc2ccccc2)cc1 | 67% | -46% | 23* | 49* | -3%
CCOC(=O)C1(CC2CC2)CCN(Cc2ccc3cccc(F)c3n2)CC1 | ? | -17% | 11 | 13 | 1%
CC1CN(C(=O)NCc2ccccc2)c2cc(Cl)ccc2O1 (stereo unspecified) | -15% | 2.6µM* | -2 | -3 | -7%
O=C(NCc1cccc(Cl)c1)C1CCC(=O)N(CCCN2CCCC2=O)C1 (stereo unspecified) | -9% | ? | 11 | -2 | -3%
O=C(CSc1nnc(NC(=O)c2ccccc2)s1)NC1CCCC1 | 84% | 42% | 17* | 43 | 32%
COc1ccc(CC(=O)OCC(=O)NCc2ccccc2Cl)cc1OC | 5% | 6% | 8 | -11 | .
CCCOc1nc2c(c(=O)n(C)c(=O)n2C)n1CC | 25% | 2.1µM* | -3 | 12 | -17%
Cc1ccccc1NC(=O)C(=O)c1cn(C)c2ccccc12 | 42% | -2% | -3 | 42 | -6%
Cc1ccccc1OCCn1c(=S)[nH]c2c(N)ncnc21 | . | 10% | -2 | 1 | 4%
CCN(CC)c1ccc(CNc2ccc3c(c2)ncn3C(C)(C)C)cc1 | -27% | 1% | 7 | -3 | -3%
Cc1cc(C)nc(N/N=C/c2cccc([N+](=O)[O-])c2)n1 | 12% | 8% | 12 | 29 | 2%
Cc1ccc(C)c(-n2c(CNC(=O)c3ccco3)nnc2SCC(=O)N2CCc3ccccc32)c1 | 8% | 13µM* | -1 | -7 | 0%
COc1cc(OC)c2ccc(=O)oc2c1C(CCN1CCCC(C)C1)c1ccc2c(c1)OCO2 (stereo unspecified) | 9.3µM* | 10µM* | 44*! | 124*! | 1%
CCOCCn1c(=O)c2c(nc3n2CC(C)CN3CCc2ccccc2)n(C)c1=O (stereo unspecified) | -14% | ? | -5 | -4 | 6%
Cc1cc(C(=O)CSc2ccc(F)cc2)cc(C)c1OC(=S)N(C)C | . | -83% | 58* | 146* | 9%
COc1ccc(OCCN2C(=O)c3ccccc3C2=O)cc1 | 57% | 30% | 29* | 90* | .
COc1cc(N(Cc2ccccc2)Cc2ccccc2)c2ncn(C(C)C)c2c1 | 5.9µM* | 7.4µM* | . | . | .
COc1ccccc1NS(=O)(=O)c1cccc(NC(=O)Nc2ccccc2)c1 | -1% | -5% | -1 | -3 | 22%
CCOC(=O)c1cc2sccc2n1CC(=O)N1CCCC1 | -4% | -20% | -4 | -4 | -4%
C=C1CCN(C(CC(C)C)C(=O)NCCCc2ccccc2)S(=O)(=O)c2ccccc21 (stereo unspecified) | . | . | 10 | -5 | .
NC(=O)c1c(/N=C/c2cccnc2)sc2c1CCCC2 | 0% | 45% | 25* | 47* | -6%
O=c1[nH]c(=O)n(Cc2ccco2)c2c1C(C(F)(F)F)(C(F)(F)F)N=C(CCC1CCCCC1)N2 | ? | ? | 6 | -19 | 16%
Cc1ccccc1N1CCN(C(=O)NCc2cccc(Cl)c2)CC1 | ? | ? | 1 | 15 | -24%
Cc1ccc(-c2ccc(CO)o2)cc1N | 62% | -43%[5.75 µM] | 25* | 55* | .
Cn1c(N/N=C\c2cccc(O)c2)cc(=O)n(C)c1=O | 30% | 52% | 19* | 24* | -4%
SMILES | Pf growth 48h | Pf growth 96h | CHX counter | Shiga toxin inh | NS1 function inh
CN1CCN(c2nc(-c3cccs3)cs2)CC1 | 41% | 47% | 27* | 61 | .
CCO[C@@H]1OC(C(=O)O)=C[C@H](c2ccc(Br)cc2)[C@H]1CCCO | 18% | 34% | -2 | 3 | 3%
Cc1ccc(NC(=O)CSc2nc3ccccc3c(=O)n2CCCC(=O)NCCCN2CCOCC2)cc1C | ? | 13µM* | -8 | -13 | .
CCOc1ccc(C(=O)Nc2ccc(Cl)cn2)cc1Cl | 115% | ? | 38* | 106* | -3%
Cc1ccc(OC(C)C(=O)Nc2cc(C)on2)cc1 (stereo unspecified) | 15% | 4.7µM* | 9 | -11 | -9%
COc1ccc(OC)c(/C=C/C(=O)OCC(=O)NC2CCCCCCC2)c1 | -17% | ? | . | . | .
Cc1ccc(/C=C/C(=O)Nc2nnc(C)s2)o1 | 64% | -26% | 8 | 61* | 0%
COc1ccc(NS(=O)(=O)c2ccc(OCC(=O)N3CCOCC3)cc2)cc1Cl | -11% | 20% | -3 | -17 | -1%
